# According to PubChem BioAssay (Tox21):
# Inconclusive results are not listed. Entries that show only a call come without a potency. Active and inactive are the calls of the source. Calls come from the whole dose curve; as a rule, active = well fitted activation curve with a large enough effect in the repeat runs; inconclusive = weak or mixed curves; inactive = flat fitted curve, though single readings scatter.
# Assay: Caspase-3/7 induction in HepG2 cells by small molecules, qHTS assay (AID 1346978); note: nearly all actives have a fitted effect of over 15% in size
# Conditions: HepG2 caspase-3/7 activation, Caspase-Glo luminescence, 17 h; series mostly up to 92.4 µM
# Outline: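 Wild-type HepG2 cells (2,000/well) were settled 5 h at 37 C, 5% CO2, then exposed to compounds in DMSO for 17 h. Caspase-3/7 activity was read by luminescence 30 min after adding Caspase-Glo 3/7 reagent at room temperature.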
# Potency is the fitted concentration of half-maximal effect.
row,Compound,Potency
1,CC(C)Br,inactive
2,CN(C)c1ccc(N)cc1,inactive
3,N#Cc1c[nH]cc1-c1cccc2c1OC(F)(F)O2,12.2 µM (active)
4,Nc1cc(Cl)ccc1Cl,inactive
5,COP(=O)(OC)Oc1ccc([N+](=O)[O-])cc1,inactive
6,Nc1c(Cl)c(Cl)c(Cl)c(Cl)c1Cl,inactive
7,CSC1=N[C@@](C)(c2ccccc2)C(=O)N1Nc1ccccc1,inactive
8,FC(F)C(F)(F)OCC(Cn1cncn1)c1ccc(Cl)cc1Cl (stereo not given),inactive
9,CN1CCc2cc3c(cc2C1O)OCO3 (stereo not given),inactive
10,c1ccc(Nc2ccc(Nc3ccccc3)cc2)cc1,inactive
11,CC(=O)[O-].CC(=O)[O-].O.O.[Zn+2],inactive
12,c1csc(-c2ccc(-c3cccs3)s2)c1,inactive
13,CC[C@H](C)[C@H]1O[C@]2(C=C[C@@H]1C)C[C@@H]1C[C@@H](C/C=C(\C)[C@@H](O[C@H]3C[C@H](OC)[C@@H](O[C@H]4C[C@H](OC)[C@@H](NC)[C@H](C)O4)[C@H](C)O3)[C@@H](C)/C=C/C=C3\CO[C@@H]4[C@H](O)C(C)=C[C@@H](C(=O)O1)[C@]34O)O2,17.2 µM (active)
14,CC1CCCC1,inactive
15,CCC(OC(C)=O)C(CC(C)NC)(c1ccccc1)c1ccccc1 (stereo not given),69.2 µM (active)
16,Nc1ccc(N=Nc2ccccc2)cc1,inactive
17,Oc1ccc([C@H]2CNCc3c2ccc(O)c3O)cc1O,inactive
18,Clc1ccc(C2(Cn3cncn3)OCCO2)c(Cl)c1,inactive
19,Cc1nn(-c2cc(NS(C)(=O)=O)c(Cl)cc2Cl)c(=O)n1C(F)F,inactive
20,CSC(C)(C)/C=N/O,inactive
